The whole screen tested about 63,000 compounds, of which about 1,100 (1.7%) were called active.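 Rule for the calls: active = compounds whose percent cytotoxicity in the single-dose primary screen, scaled between solvent and toxic-drug controls, exceeds 50; inactive = the rest.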 The full list was thinned out, with actives kept by preference. Potency and affinity values are given separately.

A short description of this test: viability loss of HPDE-C7K cells – cell-based, fluorescence, HTS, primary screen (AID 431).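 Note: 0% = DMSO solvent wells and 100% = doxorubicin-treated wells.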 To be noted: HPDE-C7K KRASV12 cells, Alamar Blue viability, 48 h; at 10 µM; stronger effect = higher value.
As to `COc1cccc(/C=N/n2c(CO)nc3ccccc32)c1OC`, the cytotoxicity was -4.1% (inactive).

Regarding `COc1ccc(NC(=O)c2cc(-c3cc(C)cc(C)c3O)n[nH]2)cc1Cl`, the cytotoxicity is 70.7% (active).

Consider `c1ccc(-c2nc(NCCCN3CCOCC3)c3ccccc3n2)cc1`, for which the cytotoxicity is 5.9% (inactive).

Consider `Cc1ccccc1NC(=O)c1c(F)c(F)c(F)c(F)c1F`, for which the cytotoxicity was -12% (inactive).

On to `O=C(CSc1nnc(SCc2ccc(Cl)cc2)s1)N1CCN(C(=O)c2ccco2)CC1`, for which the cytotoxicity is -15.2% (inactive).

For the molecule `OC(CN1CCN(c2cccc(C(F)(F)F)c2)CC1)c1c[nH]c2ccccc12` (stereo not drawn), the cytotoxicity is 30.5% (inactive).

Consider `O=C1c2cccnc2C(O)N1Cc1ccc(F)cc1` (stereo not drawn), for which the cytotoxicity is 1.3% (inactive).

Regarding `CCOC(=O)c1c(CNCCN(CC)CC)n(C)c2cc(Br)c(OC)cc12`, the cytotoxicity was 71.2% (active).

For `Cn1c(=O)n(CC(=O)OCc2ccccc2)c(=O)c2c1nc1n2CCCN1C1CCCCC1`, the cytotoxicity was 0.1% (inactive).

For the molecule `CCOC(=O)N1CCN(S(=O)(=O)c2cc(Cl)ccc2Cl)CC1`, the cytotoxicity was -7.3% (inactive).

For `N#CC1=C(N)SC(N)=C(C#N)C1CCC1CCCCC1`, the cytotoxicity was 35.2% (inactive).

In the case of `Cn1c(SC2=CS(=O)(=O)c3ccccc32)nc2ccccc21`, the cytotoxicity was 86.7% (active).

For the molecule `COc1ccccc1C1C=C(c2ccccc2)Nc2nnnn21` (stereo not drawn), the cytotoxicity was 25.4% (inactive).

As for `CCn1c(SCC(=O)Nc2nc(-c3ccccc3)cs2)nnc1-c1ccccc1O`, the cytotoxicity is 55.5% (active).

`CC(C)N=c1cc2n(-c3ccc(Cl)cc3)c3ccccc3nc-2cc1Nc1ccc(Cl)cc1`: the cytotoxicity is 68.8% (active).

As for `CCCCC(c1nnnn1CC1CCCO1)N1CCN(c2cc(Cl)ccc2C)CC1` (stereo not drawn), the cytotoxicity was 36.2% (inactive).

With `COc1ccc(-n2nnnc2SCC(=O)NCCc2ccc(OC)c(OC)c2)cc1`, the cytotoxicity is -3.9% (inactive).

As to `CC(C)c1ccc(NC(=O)NC2CCCCC2)cc1`, the cytotoxicity was 52.6% (active).

With `NC(=O)c1c(NC(NC(=O)c2ccco2)(C(F)(F)F)C(F)(F)F)sc2c1CCCC2`, the cytotoxicity is 51.3% (active).

Turning to `COc1cccc(C(=O)/C=C/Nc2cc(C)ccc2O)c1`, the cytotoxicity was 69.1% (active).

Turning to `CCN=C1SC(CC(=O)Nc2sc3c(c2C#N)CCCC3)C(=O)N1CC` (stereo not drawn), the cytotoxicity was -3.9% (inactive).

For `Cc1n[nH]c(C)c1S(=O)(=O)N1CCCC(C(=O)NC2CCCCC2)C1` (stereo not drawn), the cytotoxicity was -3.4% (inactive).

Take `Cc1ccc2oc(-c3ccc(NC(=O)c4ccc5c(c4)OCO5)cc3)nc2c1`: the cytotoxicity was 85.1% (active).

As for `O=C(CC1CCCCC1)c1c(O)c2ccccc2oc1=O`, the cytotoxicity was 59.2% (active).

As for `COCCCNC(=O)CS(=O)(=O)Cc1nc(-c2ccccc2C)oc1C`, the cytotoxicity was -5.9% (inactive).

Regarding `Cc1nc2ccc3nc(NC(=O)c4ccc5c(c4)OCCO5)sc3c2s1`, the cytotoxicity is -0.1% (inactive).

With `CCC(=O)Nc1ccc(NC(=O)c2cc3ccccc3o2)cc1`, the cytotoxicity is -17.1% (inactive).

As to `COc1ccc(N2CCN(CC(=O)Nc3nc4c(s3)CC(C)CC4)CC2)cc1` (stereo not drawn), the cytotoxicity was 32.4% (inactive).

With `CCOC(=O)c1ccc2nc(NC(=O)C(C)C)sc2c1`, the cytotoxicity is 6.2% (inactive).

`CCOC(=O)c1ccc(NC(=O)CCc2ccc(CC)o2)cc1`: the cytotoxicity is 8.4% (inactive).

`CCCCCOc1ccc(NS(C)(=O)=O)cc1`: the cytotoxicity was -26.8% (inactive).

With `N#C/C(Cn1c[n+](NC(=O)Nc2ccccc2)cn1)=N/O`, the cytotoxicity was -6.9% (inactive).

In the case of `Cc1cc(C2N=C(N)Nc3nc4ccccc4n32)c(C)n1-c1ccccc1Cl` (stereo not drawn), the cytotoxicity was 5.7% (inactive).

With `CCCNC(=O)c1ccccc1NS(=O)(=O)c1ccc2c(c1)OCCO2`, the cytotoxicity is 28.6% (inactive).

On to `O=C(Nc1ccc2nc(-c3ccccc3)oc2c1)c1ccco1`, for which the cytotoxicity was 71.7% (active).

`CCC(=O)Nc1cc(-c2nn(C)c(=O)c3ccccc23)ccc1N1CCCCC1`: the cytotoxicity is 2% (inactive).

Consider `CCC(C)(C)n1nnnc1C(c1cc2ccc(OC)cc2[nH]c1=O)N1CCc2ccccc2C1` (stereo not drawn), for which the cytotoxicity was 35% (inactive).

Take `CC(C)c1c(O)nc(SCc2ccccc2)[nH]c1=O`: the cytotoxicity was -18% (inactive).

With `Cc1cccc(N2CCN(c3cc(C)nc4nnnn34)CC2C)c1` (stereo not drawn), the cytotoxicity is -38.8% (inactive).

As for `O=C(Nc1ccc(Nc2ccccc2)cc1)c1ccco1`, the cytotoxicity is 66.8% (active).

For `O=C(Nc1ccc(F)c(F)c1)NC1CCCCC1`, the cytotoxicity is -0.5% (inactive).

As to `Cc1ccc(S(=O)(=O)N(C)Cc2nc(-c3ccncc3)no2)cc1`, the cytotoxicity was -0.7% (inactive).

On to `CC(=O)O[C@@]12CO[C@@H]1C[C@H](O)[C@@]1(C)C(=O)[C@H](O)C3=C(C)[C@@H](OC(=O)[C@H](O)[C@@H](NC(=O)OC(C)(C)C)c4ccccc4)C[C@](O)([C@@H](OC(=O)c4ccccc4)[C@H]21)C3(C)C`, for which the cytotoxicity is 52.1% (active).

Consider `O=C(NCc1ccco1)c1cccc(NC(=O)c2ccccc2)c1`, for which the cytotoxicity is 33.2% (inactive).

For the molecule `Cc1ccc(Nc2cc(C)nn2-c2nc(C)cc(=O)[nH]2)cc1`, the cytotoxicity was 101% (active).

Take `COc1ccc(-c2cnc(SCC(=O)Nc3ccc4c(c3)OCO4)n2Cc2ccco2)cc1`: the cytotoxicity was 18.8% (inactive).

As for `CC1=CC(C)(C)Nc2ccc(C)cc21`, the cytotoxicity is -5% (inactive).

Regarding `CCc1cccc(Nc2cc(C)nc3ncnn23)c1`, the cytotoxicity is -4.4% (inactive).

Take `CCn1cc(/C=C(/C#N)S(=O)(=O)c2ccccc2)cn1`: the cytotoxicity was 2.3% (inactive).

For `Fc1ccccc1CSc1nc2ncccc2[nH]1`, the cytotoxicity is -2.9% (inactive).

For the molecule `CN(C)c1ccc(C2C=C(c3ccc(Cl)cc3OC(F)F)Nc3ncnn32)cc1` (stereo not drawn), the cytotoxicity is 50.9% (active).

As for `C=CCn1c(N)c(C(=O)OC(C)CC)c2nc3ccccc3nc21` (stereo not drawn), the cytotoxicity was 24.5% (inactive).

On to `Oc1ccc(CN2CCN(Cc3ccccc3)CC2)c2cccnc12`, for which the cytotoxicity is 6.1% (inactive).

For the molecule `COc1ccc(C(=O)NCC(=O)n2nc(C)cc2C)cc1OC`, the cytotoxicity is 13.4% (inactive).

Regarding `CCOC(=O)c1[nH]c(C)c(C(=O)OCC)c1C`, the cytotoxicity is -10% (inactive).

As for `CSCCC(NC(=O)c1ccco1)C(=O)OC(C)C(=O)NC(=O)NC1CCCCC1` (stereo not drawn), the cytotoxicity is -4.2% (inactive).

As to `Cc1nnc(C)n1/N=C/C=C/c1ccccc1`, the cytotoxicity is -40% (inactive).

Consider `CC1CN(c2nnnn2-c2ccccc2)CC(C)O1` (stereo not drawn), for which the cytotoxicity was -6.4% (inactive).

For `CCN1CCN(Cc2nc(N)nc(Nc3ccc(C)c(C)c3)n2)CC1`, the cytotoxicity was -24.7% (inactive).

For the molecule `Cn1c(=O)[nH]c(=O)c2c1nc(Sc1ncccn1)n2CCCc1ccccc1`, the cytotoxicity was 3.9% (inactive).

For the molecule `Oc1ccc(Br)cc1-c1cc(-c2ccccc2F)[nH]n1`, the cytotoxicity is 18% (inactive).

With `COCCNS(=O)(=O)c1ccc2c(c1)C(=O)c1cc(S(=O)(=O)NCCOC)ccc1-2`, the cytotoxicity is -5.8% (inactive).

`CCOC(=O)CCCSc1nc2sc(C)c(C)c2c(=O)[nH]1`: the cytotoxicity was 9.4% (inactive).

As for `O=C(NCC1CCCO1)c1cc2n(n1)C(C(F)(F)F)CC(c1ccc(Br)cc1)N2` (stereo not drawn), the cytotoxicity was 6.4% (inactive).

As for `Cc1cc(NC(=O)CSc2nnc3c(C)cc4c(C)ccc(C)c4n23)no1`, the cytotoxicity is 70.6% (active).

`COc1ccc(/C=N/n2cnnc2SCc2ccccc2)cc1`: the cytotoxicity was 5.9% (inactive).

For `O=C(COc1ccc(Cl)cc1)Nc1ccc2oc(-c3ccncc3)nc2c1`, the cytotoxicity was -3% (inactive).

As to `Cc1nn(C)c(C)c1S(=O)(=O)NC1CCCC1`, the cytotoxicity was -13% (inactive).

Regarding `Cc1ccc(-c2nn3c(C)nnc3s2)cc1NC(=O)c1ccc(Br)o1`, the cytotoxicity is -0.3% (inactive).

Turning to `Cn1cc(C(=O)N2CCN(C(=O)c3ccco3)CC2)c2c3ccccc3n(C)c2c1=O`, the cytotoxicity is -0.8% (inactive).

For the molecule `O=C(Nc1ccc(Nc2ccccc2)cc1)c1ccc(Br)o1`, the cytotoxicity is 93% (active).

Consider `CCSc1ncnc2c(C#N)c3n(c12)CCCCC3`, for which the cytotoxicity was -17% (inactive).

For `CCCCn1c(NC(C)=O)c(C#N)c2nc3ccccc3nc21`, the cytotoxicity is -0.1% (inactive).

For the molecule `Cc1nnc(C)n1/N=C/c1cc(Br)ccc1O`, the cytotoxicity was -18.8% (inactive).

With `O=C(NCCCN1CCCCCC1)c1ccc2c(c1)NC(=O)C(N1CCOCC1)S2` (stereo not drawn), the cytotoxicity was -17.2% (inactive).

In the case of `CCOC(=O)c1[nH]c(C)c(C(=O)Nc2ccccc2F)c1C`, the cytotoxicity was 37.9% (inactive).

As to `COc1ccc(CCNC(=O)CCn2c(=O)oc3ccccc32)cc1`, the cytotoxicity is -9.7% (inactive).

`COCCn1c(SCC(=O)Nc2ccccc2)nc2c1c(=O)[nH]c(=O)n2C`: the cytotoxicity is -3.2% (inactive).

Turning to `CCc1nnc(NC(=O)CSc2nnc(-c3ccccc3O)n2-c2ccc(C)cc2)s1`, the cytotoxicity is -7.5% (inactive).

On to `COC(=O)C(C)Sc1nc2c(c(=O)[nH]c(=O)n2C)n1CCCc1ccccc1` (stereo not drawn), for which the cytotoxicity was -4.9% (inactive).

Take `Cc1[nH]c(=S)[nH]c(=O)c1Cc1ccccc1`: the cytotoxicity is -7.5% (inactive).

Consider `CCCCc1nc(NCCNC(=O)c2ccco2)c(C#N)c2c1CSC(C)(C)C2`, for which the cytotoxicity is 80.9% (active).

With `COc1ccccc1-c1cc(-c2cc(Cl)ccc2O)n[nH]1`, the cytotoxicity was -3.1% (inactive).

Take `CCN(CC)C(=O)CSc1nc(C)cc(-c2cccs2)c1C#N`: the cytotoxicity was 2.8% (inactive).

Take `CCOC(=O)CC(=O)Nc1nnc(CC(C)C)s1`: the cytotoxicity is -10.3% (inactive).

As to `Cc1cc(OCc2nn[nH]n2)c2c(C)c(Cc3ccccc3)c(=O)oc2c1`, the cytotoxicity is 13.7% (inactive).

In the case of `O=C(CN1CCN(c2ccccn2)CC1)N1c2ccccc2CCc2ccccc21`, the cytotoxicity is -4.4% (inactive).

Turning to `Cn1c(=O)c2cc(S(=O)(=O)N3CCN(c4cccc(C(F)(F)F)c4)CC3)ccc2n(C)c1=O`, the cytotoxicity was -3.4% (inactive).

As for `COc1ccc(-c2cc(C(F)(F)F)nc(N3CCCCC3)n2)cc1OC`, the cytotoxicity is -2.6% (inactive).

As for `O=C(Nc1ncc(Br)s1)C1CCCN1S(=O)(=O)c1cccc2cccnc12` (stereo not drawn), the cytotoxicity is -12.6% (inactive).

Take `CCCCOc1ccc(C(=O)N2CCCCCC2)cc1`: the cytotoxicity is -8.5% (inactive).

For `CC(=O)C1=C(C)OC(N)=C(C#N)C1c1ccco1` (stereo not drawn), the cytotoxicity is -7.5% (inactive).

With `C=CCN1C(=Nc2ccccc2)SC/C1=C\C(=O)OC`, the cytotoxicity was -1.6% (inactive).

With `CC(=O)C1=C(O)C(=O)N(Cc2ccco2)C1c1ccc(F)cc1` (stereo not drawn), the cytotoxicity was 8.7% (inactive).

On to `CCOC(=O)C1=C(C)NC(SCC(=O)Nc2nc(C)cs2)=C(C#N)C1c1cccs1` (stereo not drawn), for which the cytotoxicity was 92.7% (active).

For the molecule `CCC(C)n1ncn(-c2ccc(N3CCN(c4ccc(OCC5COC(Cn6cncn6)(c6ccc(Cl)cc6Cl)O5)cc4)CC3)cc2)c1=O` (stereo not drawn), the cytotoxicity was 68.7% (active).

In the case of `Cn1c(-c2ccc(F)cc2)cnc1SCC(=O)N1CCCCC1`, the cytotoxicity is -5.4% (inactive).

In the case of `Cc1ccc2nc(NC3=NCN(Cc4ccco4)CN3)nc(C)c2c1`, the cytotoxicity was 8.2% (inactive).

These data come from PubChem BioAssay AID431 (Sanford-Burnham Center for Chemical Genomics, 2006).
